Where “and” joins values, the source holds several entries; their conditions need not be identical. Equal entries are not always repeated. About 83,000 compounds went through this panel and 20% of them were active in at least one assay; those are over-represented in the sample as a whole.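 Negative percent growth values reflect cell death: -40 means 40% of the cells present at the start died, and -100 means all died.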 Unmarked numbers belong to inactive results. Calls of active or inactive are those of the source. The calls were made as follows: active = growth percent below 10; inactive = the rest.

This experiment deals with MDA-MB-468 breast. The experiment in a line: NCI-60 one-dose screen, 48 h (100 = growth as untreated, 0 = no growth, -100 = all killed). To be noted: 10 µM unless noted.
Turning to `C#CC(F)(F)[C@]1(O)CCC2C3CCC4=CC(=O)CCC4=C3[C@@H](c3ccc(N(C)C)cc3)C[C@@]21C` (stereo not given in full), the growth is 101%. As for `COC(=O)c1ccc(NC2=C(Cl)C(=O)c3nc(C)ccc3C2=O)cc1`, the growth was 56%. In the case of `Cc1ccc(Nc2ccc(Nc3ccc(C)cc3)c3c2C(=O)c2cccc(O)c2C3=O)cc1`, the growth is 83.3%. For `COCCOC(=O)NC(=O)Nc1ccc(C(=O)c2ccc(Cl)cc2)cc1`, the growth was -8.24% (active). On to `C=CCSC(CC)(CC)C(=O)NC`, for which the growth was 99.3%. Consider `O=C(CSc1nc(-c2ccc(Cl)cc2)cn1-c1ccc(Cl)cc1)c1ccc(Br)cc1`, for which the growth is 81.3%.

On to `COc1ccc(-c2cc(/C=C3\C(=O)Nc4cc(Cl)ccc43)[nH]n2)cc1OC`, for which the growth was 65.5%.

Regarding `COc1cc(/C=C/C(=O)Nc2ccc3c(c2)/C(=C\c2cccn2C)C(=O)N3)cc(OC)c1OC`, the growth is 47.4%. As to `O=C(O)c1ccc(-n2c(=O)n(-c3cccc(C(F)(F)F)c3)c(=O)c3cc(-c4ccc(F)cc4F)ccc32)cc1`, the growth was -4.52% (active). Take `OB(O)c1cccc(-c2nc3ccc4[nH]ncc4c3c3c2CCCC3)c1`: the growth was 59.3%. In the case of `CC(=O)c1ccc2c(c1)CCc1ccccc1-2`, the growth is 94.9%.

As to `N#Cc1nnn(-c2ccc(S(N)(=O)=O)cc2)c1NCC(=O)c1ccccc1`, the growth is 96.7%. Consider `O=C(CNC(=O)c1cccc2ccccc12)Nc1ccccc1Oc1ccccc1`, for which the growth is 19.7%.

As for `C=C1NC(=O)C(C(C)CC)NC(=O)C2CSCC(NC(=O)CCC(=O)O)C(=O)NC(Cc3ccccc3)C(=O)NC(C)C(=O)NC(CC(C)CC)C(=O)NC(C(=O)NC(Cc3ccccc3)C(=O)N3CCCC3C(=O)N2)C(C)OC(=O)C(CO)NC(=O)C(C(O)COC)N(C)C(=O)C(C(C)C)NC(=O)C(CC(C)CC)NC1=O` (stereo not given), the growth was 0.0436% [6 µM] (active). As to `O=S(=O)(Nc1ccc2ccccc2c1)c1ccc(-c2cnc(C3CC3)o2)cc1`, the growth was 6.05% (active). As for `Oc1ccc(CSc2nnc(-c3ccccc3)o2)c2cccnc12`, the figure is 22.9%; as for `CCN(CC)CCSCCCNc1c(C)cnc2cc(Cl)ccc12`, 85.6%; as for `COc1ccc(C(=O)/C=C/c2cc(-c3ccc4c(c3)OCO4)n[nH]2)cc1OC`, 28.2%. As for `COc1nc2c(cc1S(=O)(=O)c1ccccc1)CCc1c-2cnn1-c1ccc(Cl)cc1`, the figure is 87.6%; as for `COc1ccc(C2CC(=O)c3c(O)c(OC)c(OC)c(OC)c3O2)c(O)c1` (stereo not given), -3.61% (active); as for `COc1cc(CNC(=O)Cc2ccccc2)ccc1OCc1cn(-c2ccc(F)cc2)nn1`, 99.8%. Turning to `CCCCN(C)N=Nc1ccc(C(N)=O)cc1`, the growth is 102%.

Regarding `O=C1OC(N(Cc2ccc(Cl)cc2)c2ccccc2)c2ccccc21` (stereo not given), the growth was 104%. With `COC(=O)c1nc(-c2ccc(C)cc2)oc1Sc1ccc(C)cc1`, the growth is 121%. Regarding `CN1CCN(Cc2ccc(NC(=O)c3cncc(C#Cc4cnc5ccc(N6CCN(C)CC6)nn45)c3)cc2C(F)(F)F)CC1`, the growth was -75.2% (active). Regarding `C[Se]C(=O)CC1=C2C=C(F)C=CC2/C(=C\c2ccc(S(C)=O)cc2)C1C` (stereo not given), the growth is -46.2% (active). Take `CCOC(C)(c1ccc(Cl)cc1)C1CCNCC1` (stereo not given): the growth was 90.9%. `CCOC(=O)CSCCC#N`: the growth is 109%. Turning to `O=[N+]([O-])c1cccc(CN(Cc2cccc([N+](=O)[O-])c2O)c2ccccc2)c1O`, the growth is 108%. As for `Cc1cc(-c2ccc(N=Nc3c(C)nn(-c4ccc(S(=O)(=O)O)cc4)c3O)c(C)c2)ccc1N=Nc1ccc(O)c(C(=O)O)c1`, the figure is 113%; as for `CC1=C(NCCN2CCCC2)C(=O)c2c(OCc3ccc(F)c(Cl)c3)cccc2C1=O`, 67.1%. As to `Cn1cccc1/C=C1\C(=O)Nc2ccccc21`, the growth was -1.95% (active). For `C=CCc1cc(C(C)=O)cc(OC)c1O`, the growth was 90.6%. For the molecule `CN1CC[C@@H]2[C@@]3(C)CC[C@H](O)C(C)(C)[C@@H]3CC[C@@]2(C)[C@]2(C)CC[C@@]3(CO)CCC(C)(C)C[C@@H]3C12` (stereo not given in full), the growth was 62%. As for `COc1cc(C(C)c2ccc3c(ccn3C)c2)cc(OC)c1OC` (stereo not given), the figure is 51.9%; as for `CO[C@]12C=C/C(=C(/C(=O)OCc3cccnc3)C(=O)CCCCCCCC[C@]3(OC)C=C/C(=C(/C(=O)OCc4cccnc4)C(=O)CCCCCCCC1)O3)O2`, -50.5% (active).

For the molecule `CCCCCCCCCCCCCCCC[N+](C)(C)CCN(Cc1ccc(OC)cc1)c1ncccn1`, the growth was -49.2% (active) and -52.1% (active).

On to `Cc1ccc(C)c(-n2c(-c3ccc(Br)cc3)csc2=NC(=O)c2ccccc2F)c1`, for which the growth was 55.4%. Take `Cc1ccc(C=C2C(=O)NC(=O)NC2=O)cc1`: the growth is 108%. Consider `Nc1c(C(=O)Nc2cccc(Cl)c2)sc2ncc(Cl)cc12`, for which the growth was 95.3%.

Values taken from PubChem BioAssay (NCI).
